This note sets out measurements from PubChem BioAssay AID1662 (Broad Institute, 2009).

Several values for one entry are separate records, joined by “and”; a condition that tells them apart may be missing. Identical values can stand only once. Out of some 300,000 compounds screened, about 4,000 (1.3%) were called active. The full list was thinned out, with actives kept by preference. A number with no mark means an inactive call.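 How the source made its calls: active means mean replicate score, as percent of positive control median, at least 50; inconclusive means mean below 50 but one replicate at or above 50; inactive means mean and every replicate below 50.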

The assay is described as follows: S. pyogenes SKKanGAS growth inhibitors in kanamycin, primary screen, streptokinase expression inhibitor project, SKKanGAS strain, BacTiter-Glo luminescence (AID 1662).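 Further: strain carries kanamycin resistance gene driven by streptokinase promoter and grows in 40 µg/ml kanamycin; loss of luminescence reflects streptokinase promoter inhibition or plain growth inhibition; 0% = median of DMSO wells and 100% = positive control at its reference dose.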 Particulars: 6 h, at 7.5 µM, stronger effect = higher value.
Turning to `Cc1ccc(CS(=O)(=O)c2ncc(Cl)c(C(=O)Nc3nnc(C)s3)n2)cc1`, the inhibition (commonly the change of the read-out against control, counted positive when it falls) was 2.36%.

`COc1cc(OC)c(/C=N/NC(=O)c2ccc([N+](=O)[O-])cc2)cc1Br`: the inhibition was -10.8%.

With `COC(=O)N/N=C/c1ccc(-c2ccc(Cl)c(Cl)c2)o1`, the inhibition was -12.4%.

Turning to `COCc1ccc(C(=O)NC2CC(C)(C)Cc3c2cnn3-c2ccc(C)cc2)o1` (configuration not stated), the inhibition is -6.03%.

Consider `CC(=C1C(=O)c2ccccc2C1=O)N1CCN(c2ccccn2)CC1`, for which the inhibition is 1.02%.

Take `CC[N+]1(CC)CC2=Cc3ccccc3CC2C1` (configuration not stated): the inhibition is 5.88%.

Turning to `COc1ccc(C(=O)Nc2ccc(C3(C#N)CCCC3)cc2)cc1OC`, the inhibition is 0.181%.

On to `CCCCCCn1c(SCC(=O)c2ccccc2)nc2c1c(=O)[nH]c(=O)n2C`, for which the inhibition is 73.3% (active).

As to `O=C(NCC(c1ccco1)N1CCc2ccccc2C1)c1ccccc1Cl` (configuration not stated), the inhibition is 17.4%.

For the compound `CCCOc1ccc(C2NC(=O)NC(c3ccccc3)=C2C(C)=O)cc1OCC` (configuration not stated), the inhibition was -8.73%.

With `CCOC(=O)c1ccc(Nc2cc3ccccc3c(=O)[nH]2)cc1`, the inhibition was 3.57%.

In the case of `COc1cccc(CNC(=O)c2nnn(CC(=O)Nc3cc(C)ccc3C)c2N)c1`, the inhibition is 11%.

As to `Cc1cc([N+](=O)[O-])ccc1NC(=O)c1ccc(NC(=O)C(C)C)cc1`, the inhibition was 10.6%.

Regarding `Oc1ccc(Br)cc1/C=N/Nc1ccccn1`, the inhibition was 106% (active).

As for `Cc1ccc(-c2csc(N3CCN(c4cc5c(cc4Cl)nc(-c4ccncc4)n5CCOCCO)CC3)n2)cc1`, the inhibition was 47.5%.

For the compound `CCOC(=O)c1ccc(-c2ccc(C(=O)Nc3cccnc3)o2)cc1`, the inhibition is 3.97%.

As to `Cc1ccc(CNCc2ccc3c(c2)OCO3)c(C)c1`, the inhibition is 0.677%.

As to `COc1ccccc1N1CCN(C(=O)CCS(=O)(=O)c2ccc3c(c2)NC(=O)C(C)S3)CC1` (configuration not stated), the inhibition was -2.2%.

`Cc1cc(C)c(S(=O)(=O)Nc2c(C)n(C)n(-c3ccccc3)c2=O)cc1[N+](=O)[O-]`: the inhibition was 4.05%.

Turning to `Cc1ccc(NC2=C(Cl)C(=O)OC2OC(=O)c2ccccc2C)cc1` (configuration not stated), the inhibition was 66% (active).

As for `c1ccc(-c2cc3c(NCC4COc5ccccc5O4)ncnc3s2)cc1` (configuration not stated), the inhibition was 74.2% (active).

For the compound `C=CCSc1nc2c(c(=O)[nH]c(=O)n2C)n1Cc1ccccc1`, the inhibition is -11.2%.

Regarding `OC(CNCC1CCCO1)Cn1c2ccc(Br)cc2c2cc(Br)ccc21` (configuration not stated), the inhibition is 52.3% (active).

On to `Cn1c(-c2ccc(C(=O)c3ccccc3)s2)nc2ccccc21`, for which the inhibition is -1.65%.

On to `O=C(CSc1nc(O)c(Cc2ccccc2)c(=O)[nH]1)Nc1nc2c(s1)CCCC2`, for which the inhibition was 28.8%.

As for `COC(=O)c1cc(CNC(=O)CC(C)c2ccccc2)ccc1OC` (configuration not stated), the inhibition is -1.27%.

In the case of `CN1C(=O)C2(OCCCO2)c2cc(Cl)ccc21`, the inhibition was -1.28%.

`O=C(c1ccco1)N1CCN(C(=O)c2cc(-c3ccccc3F)no2)CC1`: the inhibition is 63.3% (active).

Turning to `COc1ccc(N2CCN(CCCNC(=O)C3CCN(S(=O)(=O)N4CCOCC4)CC3)CC2)cc1`, the inhibition was 0.276%.

`Oc1ccccc1C=NC1CCCCC1N=Cc1ccccc1O` (configuration not stated): the inhibition was -8.77%.

For the compound `COc1cccc(/C(C)=N/Nc2ncc(Cl)cc2Cl)c1`, the inhibition is -4.25%.

As for `CC1(C)CC2CC(C)(CN2c2ncnc3ccc(Br)cc23)C1` (configuration not stated), the inhibition is 18.3%.

In the case of `CN(CC(=O)Nc1c(Cl)cccc1Cl)C(=O)CNC(=O)C1CCCCC1`, the inhibition is -1.53%.

On to `Cc1cc(C(=O)CCC(=O)NNC(=O)c2ccccc2O)c(C)s1`, for which the inhibition was 12.7%.

`CSc1ccc(CNC(=O)c2ccc(NC(=O)C3=CSCCO3)cc2)cc1`: the inhibition was -10.5%.

`COc1ccc(NC(=O)CCCC(=O)c2ccccc2)cc1`: the inhibition is 1.96%.

With `Cc1cccc(-n2nc3c(c2NC(=O)c2cc4ccccc4o2)CS(=O)(=O)C3)c1`, the inhibition is 1.09%.

Take `COc1ccc(CCNC(=O)CCCCCNC(=O)N2CCn3c2nc2ccccc23)cc1OC`: the inhibition is 3.33%.

As for `COc1cccc(/C=N/Nc2cc(C)nc(-c3ccccc3O)n2)c1O`, the inhibition was 64.5% (active).

As to `O=C(CC1SC(=Nc2ccccc2F)N(CCN2CCOCC2)C1=O)Nc1ccc(F)cc1F` (configuration not stated), the inhibition is -5.01%.

Regarding `CCn1c2ccccc2c2cc(NC(=O)COC(=O)c3ccccc3Br)ccc21`, the inhibition is 2.54%.

On to `CCOC(=O)c1cnc(-n2nc(C)cc2C)nc1NNc1cc(C)nc(-c2ccccc2)n1`, for which the inhibition was 101% (active).

Turning to `Cc1ccccc1NC(=O)CSc1nc2ccc(Nc3nc(N4CCOCC4)nc(N4CCOCC4)n3)cc2s1`, the inhibition was 15.9%.

`CCc1ccc(Oc2nc([N+](=O)[O-])nn2C)cc1`: the inhibition is 2.57%.

Turning to `O=C(NC1CCCCC1)c1cc([N+](=O)[O-])ccc1N1CCOCC1`, the inhibition is 3.56%.

As to `N/C(=N/O)c1cccn1Cc1ccccc1[N+](=O)[O-]`, the inhibition was 0.341%.

Regarding `Clc1nc(NC2CCCC2)nc(N2CCOCC2)n1`, the inhibition was 3.5%.

As for `COc1ccc(C(CNC(=O)c2ccc(S(=O)(=O)Nc3ccccc3C)cc2)N2CCOCC2)cc1` (configuration not stated), the inhibition was -13.5%.

As to `COC(=O)c1ccc(COc2ccc(/C=C/C(=O)c3ccc(OC)c(CSCC(=O)O)c3)cc2OC)cc1`, the inhibition was -12.5%.

As to `O=C(COC(=O)c1ccccc1Br)Nc1nnc(-c2ccccc2)o1`, the inhibition is 72.3% (active).

Turning to `O=c1c([N+](=O)[O-])cc(C(F)(F)F)cn1Cc1cccc(Cl)c1`, the inhibition is -8.03%.

Take `CN(C)CCNc1ccc(-c2n[nH]c(=O)c3ccccc23)cc1[N+](=O)[O-]`: the inhibition is -10.2%.

In the case of `COc1ccccc1-c1n[nH]c2c1[C@H](C)CC[C@H]2C(C)C`, the inhibition is 91.1% (active).

For `CC(C)(C)c1cc(C(=O)N/N=C/c2ccc([N+](=O)[O-])s2)n[nH]1`, the inhibition is 51.8% (active).

With `O=C(N/N=C/c1cc(Cl)cc([N+](=O)[O-])c1O)C(O)(c1ccccc1)c1ccccc1`, the inhibition is 94.7% (active).

In the case of `O=C(N/N=C/c1ccccc1O)C1CCCC1`, the inhibition was 73.1% (active).

`COc1cc(-c2cc(C(=O)OCC(=O)Nc3ccc4c(c3)OCO4)c3ccccc3n2)cc(OC)c1OC`: the inhibition is 13.9%.

Consider `CCOCCCNc1nc(-c2ccccc2)nc2ccccc12`, for which the inhibition is -2.19%.

Consider `O=c1c(-c2ccccc2)coc2cc(O)ccc12`, for which the inhibition is 0.922%.

Regarding `c1ccc(-c2cc(N3CCCCC3)c3ccccc3n2)cc1`, the inhibition was 13.6%.

For the compound `CCCCC(=O)NNC(=S)NC(=O)C(c1ccccc1)c1ccccc1`, the inhibition is 85.9% (active).

For `COc1ccc(Nc2ncnc3sc(-c4ccccc4)cc23)c(OC)c1`, the inhibition is 17.7%.

Turning to `Cc1ccccc1-n1c(SCC(=O)Nc2cccc3ccccc23)nc(O)cc1=O`, the inhibition is 18.6%.

Regarding `OC(CNCCc1ccc(Cl)cc1Cl)COc1ccccc1` (configuration not stated), the inhibition was 8.35%.

Regarding `CCOc1ccc(C(=O)Nc2c3c(nn2-c2ccccc2)CS(=O)(=O)C3)cc1`, the inhibition was 1.84%.

With `O=C(O)c1cccnc1Sc1ncnc2sc3c(c12)CCC3`, the inhibition was -1.33%.

For `COC(=O)c1ccc(NC(=O)C23CC4CC(C2)CC(n2cnc(Cl)n2)(C4)C3)cc1`, the inhibition is -3.03%.

In the case of `Cc1ccc(Oc2nc(-c3ccccn3)nc3ccccc23)cc1`, the inhibition is 76.2% (active).

Regarding `CC(C)C(=O)Nc1cccc(NC(=S)NC(=O)C(c2ccccc2)c2ccccc2)c1`, the inhibition was 22.1%.

Regarding `CC(C)(C)n1nnc(CCc2nnn(C(C)(C)C)n2)n1`, the inhibition was -4.02%.

In the case of `COc1ccccc1CCC(=O)NNC(=O)c1ccncc1`, the inhibition is -5.32%.

Consider `CC1Cc2cc(/C(O)=C3\C(=O)C(=O)N(Cc4cccnc4)C3c3ccccc3F)ccc2O1` (configuration not stated), for which the inhibition was 12.9%.

For `CC1(C)S[C@@H]2[C@H](N=CN3CCCCCC3)C(=O)N2[C@H]1C(=O)O`, the inhibition was -7.68%.

With `N=c1ccn(CC(=O)NC(N)=O)c2ccccc12`, the inhibition is -5.02%.

In the case of `O=C(N/N=C/c1ccc([N+](=O)[O-])o1)c1cn(-c2ccccc2)nc1-c1ccc(F)cc1`, the inhibition is 85.5% (active).

On to `CCc1nn(CCCN2CCN(c3cccc(Cl)c3)CC2)c(=O)n1CCOc1ccccc1`, for which the inhibition is -2.67% and -3.29%.

Turning to `CC1(C)Cc2c(sc(NC(=O)C(=O)NCC3CCCO3)c2C(=O)O)CO1` (configuration not stated), the inhibition is 2.62%.

For the compound `Cc1nc2ccc(S(=O)(=O)N(C)CC(=O)NC(C)c3ccccc3)cc2s1` (configuration not stated), the inhibition is -15%.

Consider `Cn1ncc2c(NNC(=O)Cc3cccc4ccccc34)ncnc21`, for which the inhibition is -0.379%.

With `CCN(CCn1cccn1)C(=O)CC1C(=O)NCCN1Cc1cccc(OC)c1OC` (configuration not stated), the inhibition is -6.29%.

With `COc1cc(NC(=O)c2cccs2)ccc1NC(=O)c1ccccc1Cl`, the inhibition was 3.93%.

In the case of `COc1ccc(N(C(=O)c2snc(C(N)=O)c2N)C(C(=O)NC2CCCC2)c2ccco2)cc1OC` (configuration not stated), the inhibition is 2.77%.

With `CNC(=O)c1[nH]cnc1C(=O)N[C@@H](CC(C)C)C(=O)OC(C)(C)C`, the inhibition was -5.44%.

Turning to `CCCCCC(O)c1cccc(OCc2ccc3ccccc3n2)c1` (configuration not stated), the inhibition was 15.6%.

As to `NC(=O)C1CC(=O)N(c2ccc(OCC(=O)NCc3ccccc3)cc2)C1` (configuration not stated), the inhibition is 1.49%.

For the compound `COC(=O)Cn1cc(/C=C/[N+](=O)[O-])c2ccccc21`, the inhibition is 0.686%.

For `CC(OC(=O)CNC(=O)c1ccc(Cl)c([N+](=O)[O-])c1)C(=O)NCc1ccco1` (configuration not stated), the inhibition is -7.18%.

For the compound `Cc1c(Cl)c([N+](=O)[O-])nn1CCCC(=O)Nc1cc(Cl)ccc1Cl`, the inhibition is -2.88%.

Consider `O=C(/C=C/c1cnc2ccccc2n1)NC1CCCCCC1`, for which the inhibition is 2.73%.

As for `Cc1ccc(NC(=O)c2nc[nH]c2C(=O)N[C@@H](CCCCNC(=O)OC(C)(C)C)C(=O)OC(C)(C)C)cc1`, the inhibition is 76.8% (active).

`CCCCCN(C(=O)CCC(=O)OCCOc1ccc(OC)cc1)c1c(N)n(CCCC)c(=O)[nH]c1=O`: the inhibition is -3.52%.

For `CSc1ccc(CN(C)CC(=O)NCc2ccc(F)cc2)cc1`, the inhibition is -18.5%.
